According to PubChem BioAssay AID504700 (The Scripps Research Institute Molecular Screening Center, 2011):
Out of some 340,000 compounds screened, about 270 (0.079%) were called active.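 Rule for the calls: active = activation above a cutoff set at the mean over all compounds plus 3 SD (cut at about 18% in these data); inactive = the rest.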 Only a selection was taken, and actives are over-represented in it overall.

biological target: cAMP-dependent protein kinase catalytic subunit beta (Homo sapiens) + cAMP-dependent protein kinase type II-beta regulatory subunit (Homo sapiens) (UniProt P22694+P31323); assay: compounds dissociating PKAc from R2B subunit – biochemical, fluorescence polarization, Cy5-IP20, human, primary screen (AID 504700); details: PKA-R2B holoenzyme dissociation, at 11.4 µM, active compounds read high, 0% DMSO only, 100% 113 µM cGMP, R2B truncated from residue 108, S112A mutant;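 note: higher means more holoenzyme dissociation and a rise in polarization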
Sequence (P31323 whole entry, looked up, other chains not shown, the tested form may be a part): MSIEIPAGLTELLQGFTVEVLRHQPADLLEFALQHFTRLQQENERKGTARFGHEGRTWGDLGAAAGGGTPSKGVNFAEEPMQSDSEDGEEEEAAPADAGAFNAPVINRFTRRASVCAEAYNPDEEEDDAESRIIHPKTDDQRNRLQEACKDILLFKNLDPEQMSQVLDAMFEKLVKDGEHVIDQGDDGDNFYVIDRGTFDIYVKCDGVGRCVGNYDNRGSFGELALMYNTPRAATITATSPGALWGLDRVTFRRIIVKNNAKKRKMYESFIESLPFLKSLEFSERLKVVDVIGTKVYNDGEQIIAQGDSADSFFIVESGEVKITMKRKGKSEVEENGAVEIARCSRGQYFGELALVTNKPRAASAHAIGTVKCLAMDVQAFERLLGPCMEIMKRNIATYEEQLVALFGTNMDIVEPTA

SMILES	activation
Cc1sc2nc(-c3ccccc3F)oc(=O)c2c1C	-7.56% (inactive)
Cc1csc(=O)n1CCC(=O)OCC(=O)Nc1ccc(N2CCOCC2)cc1	-13.7% (inactive)
COCOCCn1cc(CN2CCS(=O)(=O)N(Cc3ccc(-c4ccc(OC)cc4)cc3)C(CC(C)C)C2=O)nn1 (stereo unspecified)	-14.1% (inactive)
Cc1ccc(S(=O)(=O)N2C[C@H]3n4c(=O)ccc(=O)n4C[C@H](OC(=O)NC4CCCC4)[C@@]3(O)C2)cc1	8.63% (inactive)
COc1cc2nnn(-c3ccncc3)c2cc1OC	5.36% (inactive)
CC(C)(C)c1ccc(C(=O)N2CCC(C(=O)N3CCCCC3)CC2)cc1	19.2% (active)
COc1cc(C(=O)N2CCOC23CCN(Cc2ccccc2)CC3)cc(OC)c1OC	5.01% (inactive)
O=C1NC(Cc2ccccc2)c2nc3ccc(Br)cc3c(=O)n2-c2cc3ccccc3cc21 (stereo unspecified)	-6.52% (inactive)
CCc1c(N=O)c(-c2ccccc2)n(O)[n+]1[O-]	-1.7% (inactive)
C[C@@H]1CN([C@@H](C)CO)C(=O)CCCn2nncc2CO[C@@H]1CN(C)S(=O)(=O)c1ccc(-c2ccccc2)cc1	8.61% (inactive)
CN1OC[C@@H]2CN(C(=O)c3ccc(-c4ccccc4)cc3)[C@H](c3ccc(-c4cccc(F)c4)cc3)C[C@@H]21	-8.75% (inactive)
C[C@@H]1CN([C@H](C)CO)C(=O)CCCn2nncc2CO[C@@H]1CN(C)S(=O)(=O)c1cccc(C#N)c1	5.67% (inactive)
CCCCN1C[C@H](c2ccc(Br)cc2)[C@@H](CC(=O)Nc2ccc(Br)cc2)C1=O	2.46% (inactive)
COC(=O)C(Cc1c[nH]c2ccccc12)NC(=O)CCNC(=O)c1ccco1 (stereo unspecified)	7.88% (inactive)
CNC(=O)C1CN(C(=O)c2cccc(S(=O)(=O)N3CCc4ccccc43)c2)c2ccccc2O1 (stereo unspecified)	1.53% (inactive)
CNC(=O)C[C@H]1C(=O)N(Cc2ccccc2)C[C@@H]1CSC	-9.1% (inactive)
Nc1nnn(CC(=O)N/N=C/c2ccc(O)cc2)n1	-7.14% (inactive)
COc1ccc([N+](=O)[O-])cc1C1NN=C(c2cccc3ccccc23)S1 (stereo unspecified)	20.8% (active)
COc1ccc(C/C(C)=N/NC(=O)c2cc(C)oc2C)cc1	-9.63% (inactive)
N#CCCN(C(=O)Nc1ccc(Cl)c(Cl)c1)C1CCCCC1	1.61% (inactive)
O=C(NCCN1CCOCC1)c1ccc2c(c1)N(Cc1cccc(Cl)c1)C(=O)c1ccccc1S2(=O)=O	-0.88% (inactive)
S=C(NN=Cc1ccccn1)Nc1ccccn1	12.6% (inactive)
O=C(c1ccc(F)cc1)N1CCCC(C(=O)N2CCCCC2)C1 (stereo unspecified)	-0.42% (inactive)
CC(C)CCOc1ccc(C(=O)Nc2cc(S(=O)(=O)N3CCOCC3)ccc2N2CCOCC2)cc1	-1.72% (inactive)
Cc1ccc([C@H]2N[C@]3(CCCN(CC4CCCCC4)C3=O)[C@H]3C(=O)N(Cc4ccccc4)C(=O)[C@@H]23)cc1	-3.62% (inactive)
CCCC(=O)Nc1ncnc2c1ncn2[C@@H]1O[C@@H]2OP(=O)(O)OC[C@H]2[C@H]1OC(=O)CCC	42.6% (active)

SMILES	activation
N#CCSc1ccccc1NC(=O)CN1C(=O)NC(CCc2ccccc2)C1=O (stereo unspecified)	0.61% (inactive)
O=C(Nc1ccc2c(c1)[C@@H]1C[C@@H](CC(=O)N3CCCCC3)O[C@@H](CO)[C@@H]1O2)NC1CCCCC1	-11.6% (inactive)
O=S(=O)(NCCc1ccccc1)c1ccccc1	-0.17% (inactive)
O=C(OCc1cn([C@H]2C[C@H](c3ccccc3)N(C(=O)c3cccs3)C[C@@H]2O)nn1)c1ccccc1	4.15% (inactive)
COc1ccc(-c2ccc(CN3C(CC(C)C)C(=O)N(Cc4cn(CC5CCCCC5)nn4)CCS3(=O)=O)cc2)cn1 (stereo unspecified)	5.33% (inactive)
COc1ccc(CC(NC(C)=O)C(=O)NC2CCN(C(=O)c3ccc(OC)c(OC)c3)CC2)cc1OC (stereo unspecified)	-5.58% (inactive)
C[C@@H]1CN([C@H](C)CO)S(=O)(=O)c2ccc(C#C[C@@H](C)O)cc2O[C@@H]1CN(C)Cc1ccc(-c2ccccc2)cc1	-12.3% (inactive)
COc1ccc(CN2C(=O)C(CC(=O)NCc3cccc4ccccc34)CC(C(=O)N3CCOCC3)=C2C)cc1 (stereo unspecified)	2.78% (inactive)
C=CCn1nc(C(=O)OCC)cc1-c1sc(NC(=O)c2ccccc2)nc1C	4.98% (inactive)
COc1ccc(C(=O)N/N=C(\C)CC(=O)Nc2ccc(Cl)cn2)cc1	-4.03% (inactive)
CSc1ncnc2c1ncn2CCCNCC(C)c1ccccc1 (stereo unspecified)	-3.46% (inactive)
COCCCn1c(=O)/c(=C/c2ccccc2OC(C)C)s/c1=C(\C#N)C(=O)Nc1ccc(C(=O)O)cc1	0.06% (inactive)
COc1ccc(NC(=O)N(C)C[C@H]2Oc3ncc(C#C[C@@H](C)O)cc3C(=O)N([C@H](C)CO)C[C@H]2C)cc1	2.12% (inactive)
CCCCN1C(=O)C(CC(=O)NCc2cccs2)CC(C(=O)N2CCOCC2)=C1C (stereo unspecified)	3.17% (inactive)
C[C@@H]1CN([C@@H](C)CO)C(=O)c2cc(NS(C)(=O)=O)ccc2O[C@@H](C)CCCCO[C@H]1CN(C)C(=O)Nc1ccc2c(c1)OCO2	3.71% (inactive)
CCN(CC)CCN(C(=O)c1ccc2c(c1)CCCC2)c1nc2c(OC)cccc2s1	-1.68% (inactive)
CSC1=NN(c2ccccc2)CN(c2ccccc2)N1C	9.82% (inactive)
CCN(CC)C(=O)C1=C(C)N(Cc2ccc(F)cc2)C(=O)C(CC(=O)NCc2cccc3ccccc23)C1 (stereo unspecified)	1.37% (inactive)
CN1CCn2cnc(C(=O)NCC(=O)OC(C)(C)C)c2C1=O	6.86% (inactive)
O[C@H]1C[C@H](c2ccc(Cl)cc2)N(Cc2cccs2)C[C@@H]1n1cc(C2CC2)nn1	-5.34% (inactive)
O=C(O)C1CCCN1c1nc(Cl)ccc1[N+](=O)[O-] (stereo unspecified)	5.76% (inactive)
Cc1cc(=O)c2ccc(NC(=O)c3ccccc3)cc2[nH]1	0.43% (inactive)
CN(c1ccccc1)S(=O)(=O)c1ccc(C(=O)NCc2cccnc2)cc1	-3.42% (inactive)
Cc1ccc(CN(C)C[C@@H]2OCc3cnnn3CCCC(=O)N([C@@H](C)CO)C[C@H]2C)cc1	-5.57% (inactive)
COc1ccc2nc(-c3ccccn3)ccc2c1	-2.17% (inactive)
